A selection: hits, their analogues and other compounds. The true share with any hit is near 1.4%.
FadD28 binding: inhibitors of Mycobacterium tuberculosis FadD28 bisubstrate binding; FadD28 bisubstrate probe binding, fluorescence polarization; 360,000 compounds, 0.22% hits; AID 588549; inhibition, % at 12.5 µM; in the data active = inhibition above about 8.5%, passing the limit was not always enough
Vc quorum ag-1: induces V. cholerae light production without autoinducers; 350,000 compounds, 0.16% hits; V. cholerae BH1578 lux reporter, luminescence, 6 h; activation, % at 18.7 µM; in the data active = activation mostly above about 9.7%, no sharp cut-off
SSB-PriA inh: blocks PriA binding to SSB C-terminal tail; inhibition, % at 33 µM; AID 1272365; AlphaScreen SSBct-PriA binding, biotinylated peptide; 430,000 compounds, 0.6% hits; in the data active = inhibition mostly above about 37%, no sharp cut-off; inactive = mostly below about 20%;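 also: plate controls were negative control peptide for no effect and reference peptide for full effect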
PrP 5UTR inh: suppresses PrP 5' UTR mRNA reporter expression | inhibition, % (concentration not given with the values) | AID 488862 | 340,000 compounds, 0.35% hits | cell-based PrP 5' UTR mRNA reporter, plate reader; in the data active = inhibition above about 52%; also: 0 = median of the neutral control wells
PrPC TRFRET: reduces human prion protein on the cell surface; 370,000 compounds, 0.43% hits; cell surface PrPC, TR-FRET read-out; AID 720596; inhibition, % at 13.8 µM; in the data active = inhibition above about 24%; also: 0% = median of the test wells and 100% = reference compound wells
Vc quorum ag-2: quorum light induction in BH1578 reporter strain. AID 602243. 620 tested, under 10 active. V. cholerae BH1578 lux reporter, luminescence, 6 h. activation, % at 50 µM. shares compounds with Vc quorum ag-1; call rule not given here
Active calls of the source: *; i = inactive; . = not tested or not shown; + = active, no number.

SMILES	FadD28 binding	Vc quorum ag-1	SSB-PriA inh	PrP 5UTR inh	PrPC TRFRET	Vc quorum ag-2
O=C(NCc1ccc2c(c1)OCO2)c1ccc(=O)n(Cc2cccc(F)c2)n1	.	.	5	.	.	.
CCCc1cc(Nc2ccccc2OCC)n2ncnc2n1	-3	3	-14	-6	-5	1
CCOC(=O)CC1C(=O)NCCN1C(=O)c1ccc(Cl)cc1 (stereo unspecified)	0	i	-8	5	-6	.
Clc1ccc(-c2cc(COc3ccc4ccccc4c3)no2)cc1	1	12	-1	3	-1	0
CN(c1ccc(C(=O)NCCSCc2ccc(Cl)cc2)cc1)S(=O)(=O)c1ccccc1	3	-1	-4	-18	4	.
Cc1cccc(-n2ncc3c(=O)n(CC(=O)Nc4cc(C(F)(F)F)ccc4Cl)cnc32)c1C	.	.	-4	.	.	.
CCCCN1C(=O)C(O)(CC(=O)c2ccccn2)c2ccccc21 (stereo unspecified)	-1	44*	4	7	1	200
CC(=O)Nc1ccc(NC(=O)c2ccccc2C)cc1	1	257*	3	-7	-1	0
CC1CCc2nn(CC(=O)NC3CCCC3)cc2C1 (stereo unspecified)	0	+	-6	-18	-2	i
O=C(CSc1nccn(-c2cccc(F)c2)c1=O)Nc1ccc(Cl)cc1F	-2	0	-3	-11	10	.
Cc1cc(C(F)(F)F)c(C#N)c(SCC(=O)Nc2nc3ccccc3s2)n1	0	0	-19	-40	1	.
NNC1=NS(=O)(=O)c2ccccc21	.	.	28	.	.	.
Cc1ccc(C(=O)N(C)CC(=O)Nc2ccc(N3CCOCC3)cc2)s1	0	14	2	-33	-1	100
CCOC(=O)c1ccccc1NC(=O)COC(=O)C1=COCCO1	4	12	-28	-9	0	-1
O=C(NCc1cncc(-c2ccsc2)c1)c1nc2ccccc2s1	.	.	2	.	.	.
COc1cc(C(=O)Nc2ccc(NC(=O)C(C)C)nc2)cc(OC)c1OC	-3	6.7*	-12	-10	1	0
Cc1cc(C)n2cc(COc3ccc4ccccc4c3)nc2n1	-7	+	-8	-109	-4	287
COc1ccc(CCN(C)C(=O)c2cc(S(=O)(=O)N3CCCCCC3)ccc2OC)cc1OC	-5	19	-12	-14	10	0
CCNC(=O)OCc1cn(-c2ccccc2)nn1	-1	+	-9	-17	-3	i
CCC(C(=O)NC(C)C(=O)Nc1nc2ccccc2[nH]1)c1ccccc1 (stereo unspecified)	.	.	3	.	.	.
C(=Nc1ccc(N2CCOCC2)cc1)c1ccc2c(c1)OCO2	.	.	3	.	.	.
CCC(CC)c1nnc(NC(=O)COc2ccc3c(C)cc(=O)oc3c2)s1	.	25	-7	.	1	0
CC[C@H](C)/C=C(C)/C=C/C1=CC2=C(Cl)C(=O)[C@@](C)(OC(C)=O)C(=O)C2=CO1	.	0	.	-13	.	.
CCOC(=O)C1=C(C)NC2=C(C(=O)c3ccccc32)C1c1cccc2ccccc12 (stereo unspecified)	-4	-1	-1	-5	-7	.
Cc1cc(C(C)(C)C)oc1C(=O)OCC(=O)NC1CCCCC1	-1	145*	-3	-9	5	26
SMILES	FadD28 binding	Vc quorum ag-1	SSB-PriA inh	PrP 5UTR inh	PrPC TRFRET	Vc quorum ag-2
CCN(CC)C(=O)c1sc(NC(=O)Cc2ccccc2)c(C#N)c1C	2	2	-14	-14	4	.
CCOC(=O)c1c(N=Cc2cccc(C)c2O)sc2c1CCN(C)C2	.	.	32	.	.	.
Cc1ncn(CC(=O)N2CCCC(Oc3nccnc3C#N)C2)c(=O)c1C (stereo unspecified)	.	.	-19	.	.	.
C=CCN1C(=O)C(C)(C)COc2cc(NS(=O)(=O)c3ccc(F)c(C)c3)ccc21	.	.	-7	.	.	.
O=C(Cn1nnn(-c2ccc(NC(=O)c3ccccc3F)cc2)c1=O)NCc1ccco1	.	.	-15	.	.	.
COC(=O)C1c2ccsc2CCN1C(=O)Cn1cccn1 (stereo unspecified)	.	.	0	.	.	.
Cc1ccc(NC(=S)NNc2ccc([N+](=O)[O-])cc2S(=O)(=O)Nc2ccccc2C(=O)O)cc1C	1	0	13	7	-8	.
CCN(CC)C(=O)c1sc(NC(=O)Cc2ccc(OC)cc2)c(C#N)c1C	-1	17*	-6	-12	-2	0
COc1cc(C(=O)Nc2ccc(NC(=O)c3ccccc3)nc2)cc(OC)c1OC	-1	1	3	-14	9	.
C=C(C)COc1ccc(-c2ncncc2Oc2ccc(OC)cc2)c(O)c1	-3	25*	-23	-11	6	0
O=[N+]([O-])c1ccc(N(CCO)CCO)c2c1no[n+]2[O-]	1	39*	.	.	-22	2
Cc1cccc(-c2cc3nc4c(c(N5CCC6(CC5)OCCO6)n3n2)CCCC4)c1	0	1	-18	-27	-4	0
O=S(=O)(NCCc1csc(-c2cccnc2)n1)c1cccnc1	.	.	-23	.	.	.
O=C(Nc1nnc(CSc2ccccc2)o1)C1CCCN(S(=O)(=O)c2ccc(F)cc2)C1 (stereo unspecified)	.	.	19	.	.	.
COc1ccc(-c2nc(N)ncc2Oc2ccccc2Br)c(O)c1	-1	36*	10	-23	-8	0
COCc1nnc(NS(=O)(=O)c2ccc(Br)cc2)s1	0	28*	1	-5	2	0
O=S(=O)(Cc1ccco1)C1CCN(S(=O)(=O)C2CC2)C1 (stereo unspecified)	.	.	-8	.	.	.
COC(=O)c1ccc(CSc2nnc3c(Cl)cc(Cl)cn23)o1	-3	35*	-10	-20	-6	3
CCN(CC1COc2ccccc2O1)C(=S)Nc1ccccc1 (stereo unspecified)	-2	12	-1	.	3	1
Cn1c(CCNC(=O)c2ccco2)nc2cc(NC(=O)NC3CCCCC3)ccc21	-2	7.6*	6	-19	0	0
COc1ccc(Cl)cc1NC(=O)CN(C)C(=O)c1ccc(OCc2ccccc2)c(OC)c1	0	-5	1	7	1	.
COc1ccc(C(=O)O)cc1S(=O)(=O)Nc1cccc(C(F)(F)F)c1	-1	17*	2	-20	-1	0
Cc1cccc(C(=O)NCC(c2cccs2)N2CCOCC2)c1 (stereo unspecified)	-1	14	-1	-9	4	0
O=S(=O)(c1ccc(F)cc1)c1nc(-c2cccs2)oc1SCc1ccc(F)cc1	.	.	-8	.	.	.
CCC(=O)c1coc2ccc(O)cc12	-5	25*	-14	-11	-10	0
Cc1nn(-c2ccccc2)c(C)c1NC(=O)COC(=O)c1cccc(OC(F)F)c1	-3	26	-22	-28	-9	0
COc1ccc(Oc2nc(-c3ccccn3)ncc2OC)cc1	-1	i	28	-17	-1	.
CCOC(=O)COc1nc(-c2ccco2)cc(-c2ccco2)c1C#N	-3	0	-8	-26	2	.
CCc1nnc(NC(=O)C2CC(=O)N(c3ccc(C)cc3)C2)s1 (stereo unspecified)	-2	12	-3	6	-2	0
COc1cnc(-c2ccccn2)nc1Sc1c(Cl)cccc1Cl	-1	i	-6	-6	7	.

Assay outcomes from PubChem BioAssay.
